The target of the experiment is SLTM (Homo sapiens, UniProt Q9NWH9). Kind of experiment: protein domain microarray probed with biotinylated miRNA; Domain array: 20 mM Tris-HCl pH 7.4, 200 mM KCl, 0.2 mM EDTA, 0.05% NP40, 2 ug/ul heparin, overnight 4 C. ORF array: PBS pH 7.0 with RNase inhibitor, 100 ng RNA; high values mean tight binding. The settings on record: ssRNA.
Sequence of SLTM (Q9NWH9 360-485): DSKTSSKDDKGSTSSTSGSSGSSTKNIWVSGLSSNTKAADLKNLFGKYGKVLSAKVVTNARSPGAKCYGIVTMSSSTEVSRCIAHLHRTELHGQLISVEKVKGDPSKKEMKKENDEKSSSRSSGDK
Consider CAGUGCAAUGAUGAAAGGGCAU, for which the binding signal was 123 ± 2.81 fluorescence intensity.

UGAGGUAGUAGGUUGUAUGGUU had a binding signal of 141.8 ± 1.03 fluorescence intensity.

The sequence UAGCUUAUCAGACUGAUGUUGA gave a binding signal of 33.6 ± 0.863 fluorescence intensity.

In turn, UGAGGUAGUAGGUUGUAUAGUU returned a binding signal of 57.9 ± 0.728 fluorescence intensity.

Take UGAGGUAGUAGGUUGUGUGGUU: the binding signal was 305 ± 14.8 fluorescence intensity.

As to AGAGGUAGUAGGUUGCAUAGUU, the binding signal was 123 fluorescence intensity.

Source of the values: paper PMC11574364.
